Hit rate of the full screen: of about 69,000 compounds, about 420 (0.61%) showed an effect of 50% or more. The entries come from a sample that favours strong results as a whole.
The compounds below were run against T1, Histidine--tRNA ligase (Leishmania infantum) (UniProt A4I591) (assay: Leishmania infantum Histidine tRNA synthetase (LdHisRS)). Conditions: 30 µM.
T1 sequence (whole entry): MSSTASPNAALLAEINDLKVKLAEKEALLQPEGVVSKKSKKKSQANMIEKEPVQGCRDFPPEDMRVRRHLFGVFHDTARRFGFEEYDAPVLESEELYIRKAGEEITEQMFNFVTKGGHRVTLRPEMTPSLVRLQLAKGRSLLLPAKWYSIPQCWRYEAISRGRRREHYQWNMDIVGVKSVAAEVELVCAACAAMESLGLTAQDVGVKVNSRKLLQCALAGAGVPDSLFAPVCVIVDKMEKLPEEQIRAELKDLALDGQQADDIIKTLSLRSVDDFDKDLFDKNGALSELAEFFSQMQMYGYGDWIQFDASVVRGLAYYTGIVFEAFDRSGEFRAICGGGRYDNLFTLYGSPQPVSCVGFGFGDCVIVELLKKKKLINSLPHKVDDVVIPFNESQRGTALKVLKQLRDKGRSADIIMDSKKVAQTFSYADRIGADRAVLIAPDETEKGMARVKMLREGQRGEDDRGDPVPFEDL
Assay type: functional
Parameters: scale not given: in the data most compounds retested in dose-response had high values
With `O=C(c1ccc(F)cc1)N1C[C@@H]2OCCN(c3ncccn3)[C@@H]2C1` the Percent Effect was 18.9%. `Cc1ccc(-c2noc(CN3CCc4cncnc4C3)n2)cc1` gave a Percent Effect of 25.7%. With `CS(=O)(=O)N1C[C@H]2N(c3ncccn3)CCC[C@@]2(C(=O)NCC2CC2)C1` the Percent Effect was 6.36%. Compound `NC(=O)N1C[C@@H]2CN(C(=O)c3ccco3)C[C@@H]2C1` has a Percent Effect of 15.5%. Compound `CN(C)C(=O)CO[C@H]1CN(Cc2ccc3c(c2)OCO3)[C@@H]2COC[C@H]12` has a Percent Effect of 13.2%. `O=C(NCc1ccco1)[C@@H]1CC[C@@H]2[C@@H](CCN2CC2CC2)O1` showed a Percent Effect of 23.3%. `CCn1nc2c(cc1=O)CN(CC(=O)Nc1cc(C(C)C)no1)CC2` gave a Percent Effect of 21.2%. Work on `CN(Cc1ccsc1)C(=O)Nc1ccc(S(C)(=O)=O)cc1` yielded a Percent Effect of 11.9%. Work on `COc1ccc(C2CC(=O)Nc3nc(N4CCOCC4)sc32)cc1` (stereo not drawn) yielded a Percent Effect of 105%. Work on `Cc1nccc(-c2cccc(NCC(=O)N3CCc4sccc4C3)c2)n1` yielded a Percent Effect of 50%. Compound `CCOC1CCN(C(=O)NCc2ccc(C(=O)N(C)C(C)C)cc2)CC1` has a Percent Effect of 16.7%. `NC(=O)C1=NC2=NS(=O)(=O)c3ccccc3N2N1Cc1ccc(Cl)cc1` showed a Percent Effect of 58.1%. Compound `CN(C)C(=O)[C@@H]1CCO[C@@H]2CCN(c3ncccn3)C[C@@H]21` has a Percent Effect of 0%. `Cc1cccc(C(=O)N2C[C@@H]3OCCN(CCN4CCCC4)[C@@H]3C2)n1` showed a Percent Effect of 16%. `c1ccc(Cn2ccnc2CNCC2CCCN2c2cccnn2)cc1` (stereo not drawn) was tested, and the Percent Effect was 5.36%. Work on `O=c1[nH]c2cc3c(cc2cc1CN1CCCC1c1ccccn1)OCO3` (stereo not drawn) yielded a Percent Effect of 14.5%. For `Cc1cc(=O)n(C)cc1NC(=O)NCc1cccc(F)c1`, the Percent Effect was 107%. `CN(C)C[C@H]1OC[C@@H]2CCN(S(=O)(=O)c3ccc(F)cc3)C[C@@H]21` gave a Percent Effect of -4.59%. Work on `CCn1nc(C)cc1C(=O)N1CC[C@H](OC)[C@H]2CN(CC3CC3)C[C@H]21` yielded a Percent Effect of 3.95%. With `CCc1cc(N[C@@H]2C[C@H]3CC[C@@H]2C3)n2nccc2n1` the Percent Effect was 25.7%. In the case of `Cc1ccccc1NC(=O)N1CCN(C(=O)C2CC2)[C@@H]2CS(=O)(=O)C[C@@H]21`, the Percent Effect is reported as 4.92%. `CCn1nc2c(cc1=O)CN(Cc1coc(-c3ccccc3)n1)CC2` was tested, and the Percent Effect was 14.9%. In the case of `OC1CCCN(Cc2c(-c3ccco3)[nH]c3ncccc23)C1` (stereo not drawn), the Percent Effect is reported as 66.7%. `c1cc2nccc(CC3CCCN(C4CCOCC4)CC3)c2cn1` (stereo not drawn) was tested, and the Percent Effect was 22.7%. Compound `Cc1c(-c2c(-c3ccccc3)ncn2[C@H](CO)C(=O)O)cnn1C` has a Percent Effect of 7.85%. `O=C1N(CC2CC2)CCC12CCN(c1ncccn1)CC2` gave a Percent Effect of 24.4%. Compound `CN1CCN(Cc2nnc(C3CCN(C4CCCCC4)CC3)n2C)CC1` has a Percent Effect of 13.2%. With `CCOC1CCN(C(=O)NCc2ccc(CN3CCOCC3)cc2)CC1` the Percent Effect was 13.5%. `Cc1ccc(NC(=O)Nc2c(O)oc3ccccc3c2=O)cc1` gave a Percent Effect of 6.17%. In the case of `Cc1nnc(NCCc2coc(-c3ccccc3)n2)c(C#N)c1C`, the Percent Effect is reported as 51.4%. In the case of `Cc1nnc(NCC(c2ccco2)N2CCCCC2)c(C#N)c1C` (stereo not drawn), the Percent Effect is reported as 32.9%. `Cc1nc([C@@H]2C[C@@H]3CCN(C(=O)c4ccnnc4)C[C@H]3O2)sc1C` showed a Percent Effect of 18.4%. `Cc1cccc(CN2C(=O)CC[C@@H]3[C@H]2CCN3Cc2cccnc2)n1` showed a Percent Effect of 29.4%. `CC(C)(O)CCc1cccc(C(=O)NCc2cnn3cccnc23)c1` gave a Percent Effect of 2.22%. With `Cc1ccc(CN2C[C@@H]3CN(CC4CCOCC4)CCO[C@@H]3C2)s1` the Percent Effect was 19%. With `Cc1nnc(SC2CCN(c3sccc3C#N)C2=O)[nH]1` (stereo not drawn) the Percent Effect was 12.2%. For `COCCN1CCCn2cnc(CNC(=O)N(C)C)c2C1`, the Percent Effect was 9.4%. With `CCn1nc2c(cc1=O)CN(CC(=O)N(C)c1nccs1)CC2` the Percent Effect was 5.56%. Compound `c1ccc(-c2cc(CN3C[C@@H]4CC[C@H](C3)N(CC3CC3)C4)on2)cc1` has a Percent Effect of 26.7%. In the case of `CCn1nnc2c1C(COC)CN(Cc1ccco1)C2` (stereo not drawn), the Percent Effect is reported as 52.8%. Work on `CC(NC(=O)N1CCC(OCc2ccccc2)CC1)c1nncn1C` (stereo not drawn) yielded a Percent Effect of 20.3%. Work on `O=S(=O)(c1cccnc1)N1C[C@@H]2COC[C@]2(COCC2CC2)C1` yielded a Percent Effect of 1.75%. In the case of `CCCn1nccc1C(=O)N1CCN(C(=O)C2CC2)[C@@H]2CS(=O)(=O)C[C@@H]21`, the Percent Effect is reported as 0%. `CN(C)C(=O)c1nc2c(s1)CCCN2Cc1ccccc1` was tested, and the Percent Effect was -245%. Compound `COc1cccc(N2CCN(Cc3ccc4occc4c3)CC2=O)c1` has a Percent Effect of 13.5%. With `Cc1cccc(NC(=O)c2[nH]nc(C(C)C)c2Br)n1` the Percent Effect was 12.5%. `O=C(c1ccnnc1)N1CCO[C@H]2[C@@H](OCc3cccnc3)CC[C@@H]21` gave a Percent Effect of 25.7%. Compound `COCC(C)NC(=O)c1cncc(Br)c1` (stereo not drawn) has a Percent Effect of 19.2%. With `CC(C)(CN)NS(=O)(=O)c1cccc(F)c1F` the Percent Effect was 11.8%. In the case of `Cc1nccn1-c1ccc(NS(=O)(=O)c2cnn(C(C)C)c2)cn1`, the Percent Effect is reported as 50.6%. Work on `COc1ccc(CC(=O)N2CC[C@@H]3NC(=O)CC[C@@H]32)cc1` yielded a Percent Effect of 8.77%. `O=C(NC[C@]12COC[C@H]1CN(Cc1nccs1)C2)c1ccsc1` gave a Percent Effect of 0%. `O=C(N[C@@H]1CN(Cc2ccoc2)C[C@@H]2CCCO[C@@H]21)C1CCC1` was tested, and the Percent Effect was 11.8%. Work on `O=C(Nc1cnccn1)[C@H]1COC[C@H]2CN(c3ncc(F)cn3)C[C@H]21` yielded a Percent Effect of 18.8%. In the case of `O=C1[C@@H]2CCN(Cc3ccoc3)C[C@@H]2OCCN1c1ccccc1`, the Percent Effect is reported as 9.49%. `CCCN(C(=O)c1ccccn1)c1nc2c(s1)CCc1c-2cnn1C` gave a Percent Effect of 106%. Work on `Fc1cnc(N2C[C@@H]3C[C@@H](c4nc(C5CC5)cs4)O[C@@H]3C2)nc1` yielded a Percent Effect of 7.55%. Work on `CC(C)[C@H](NS(C)(=O)=O)C(=O)NCc1cc(-c2ccco2)nn1C` yielded a Percent Effect of 8.57%. Work on `Cc1cccnc1[C@H](C)Nc1nc(-c2cccnc2)nc2c1CNC2` yielded a Percent Effect of 54.3%. For `COc1ccc(CN2C[C@H]3CN(Cc4ccncc4)C(=O)[C@H]3C2)cc1`, the Percent Effect was 21.4%. For `Brc1cccc(C2(CNCc3cc[nH]c3)CCOCC2)c1`, the Percent Effect was 40.9%. `Cc1[nH]ccc1C(=O)N1C[C@H]2CC[C@@H]1CN(S(=O)(=O)N(C)C)C2` showed a Percent Effect of 16.1%. `COC(=O)[C@@H](NC(=O)c1coc(COc2cccc(F)c2)n1)C(C)C` showed a Percent Effect of 6.58%. `COc1ccsc1C(=O)NCCNc1ccccc1` gave a Percent Effect of 11.7%. Work on `CCCn1nc2c(cc1=O)CN(Cc1nc(-c3ccoc3)no1)CC2` yielded a Percent Effect of 2.67%. With `Cc1noc(C)c1CNc1cccc(C(=O)N2CCCC(O)C2)c1` (stereo not drawn) the Percent Effect was 27.4%. `Cc1cc(CN2CC[C@H]3OCC[C@@]3(C(=O)NCc3ccco3)C2)no1` gave a Percent Effect of 11.4%. `CN(Cc1ccco1)C(=O)c1ccc(=O)n(C)c1` was tested, and the Percent Effect was 14.9%.
